Outcome data for 40 molecules are collected here from PubChem BioAssay (Tox21).

Each structure is given as a SMILES string. Records with an inconclusive call do not appear. Activity calls are given as the source filed them. Calls follow the shape of the dose curve; as a rule, active = well fitted curve in the direction sought with a large enough effect in the signal ratio in the repeat runs (not every such curve was filed as active); inconclusive = weak or mixed curves, or a change in a side signal; inactive = no such curve, though single readings can be large or run the other way; the % refers to the signal ratio.

The assay can be described thus: qHTS assay to identify small molecule agonists of the NFkB signaling pathway (AID 1159509). The settings on record: NFkB-bla ME-180 cells, beta-lactamase FRET ratio, 5 h; series mostly up to 61 µM. An excerpt:
National Center for Advancing Translational Sciences [NCATS]
NIH Chemical Genomics Center [NCGC]
U.S. Environmental Protection Agency [EPA]
National Institutes of Environmental Health Sciences [NIEHS]
National Toxicology Program [NTP]
U.S. Food and Drug Administration [FDA]
Transcription factors and their stimulated target gene expression play pivotal roles across many cellular processes including responses to environmental stimuli. Proper regulation of associated pathways is critical to maintain cell health and function. Constitutive activation of transcription factor pathways has been implicated in tumors as it may block cellular functions such as apoptosis and lead to invasion and metastasis. One important transcription factor that stimulates gene expression in response to cytokines, UV radiation, and other stimuli is nuclear factor-kappa B (NFkB). To measure activation of the NFkB pathway, the CellSensor NFkB-bla ME-180 cell line (Life Technologies, Carlsbad, CA) that stably expresses beta-lactamase reporter gene under the regulation of a NF-kB response element was used. This assay allows measurement of the NFkB pathway activity induced by compounds in a ME-180 cell line. This system quantitates NF-kB activity using a FRET-based assay system where beta-lactamase expression disrupts FRET, allowing for fluorescent measurement of activity. This cell line has been used to screen the Tox21 10K compound library and to identify compounds that induce the NFkB pathway activity.
Tox21 Assay Protocol Summary:
NFkB-bla ME-180 cells were dispensed at 2,000 cells/6 uL of assay medium per well into black wall/clear-bottom 1536-well plates using a Multidrop Combi (ThermoFisher Scientific, Waltham, MA) dispenser. After the assay plates were incubated at 37 C and 5% CO2 for an overnight, 23 nL of compounds dissolved in DMSO, positive controls or DMSO only was transferred to the assay plate by a Pintool station (Kalypsys, San Diego, CA). The assay plates were incubated at 37 C and 5% CO2 for 5 hr. One uL of LiveBLAzer B/G FRET substrate (Life Technologies) was added using a Flying Reagent Dispenser (Aurora Discovery, San Diego, CA) and the plates were incubated at room temperature for 1.5 hr. Fluorescence intensity (405 nm excitation, 460 nm and 530 nm emissions) was measured using an Envision plate reader (PerkinElmer, Shelton, CT).
Turning to `O=C(Oc1ccccc1)c1ccccc1`, the result was inactive.

`CCCCCCCCCCCCCCO`: the outcome was inactive.

`CCC(O)OC(O)CC` (stereo not given): the outcome was inactive.

Consider `O=C(O)c1cc(C(=O)O)cc(S(=O)(=O)O)c1`, for which the result was inactive.

Regarding `c1ccc2scnc2c1`, the result was inactive.

On to `O=C(CC(C(=O)OC1CCCCC1)S(=O)(=O)O)OC1CCCCC1` (stereo not given), for which the result was inactive.

Regarding `CC(=O)Nc1cccc(O)c1`, the result was inactive.

Regarding `CN(C)CCC(c1ccccc1)c1ccccn1` (stereo not given), the result was inactive.

For the molecule `COc1ccc(Nc2ccccc2)c(C)c1`, the result was inactive.

Turning to `c1ccc2c(c1)ccc1ccccc12`, the outcome was inactive.

With `CC(C)c1ccc(S(=O)(=O)O)cc1`, the outcome was inactive.

Turning to `O=C(O)[C@H](O)[C@@H](O)[C@H](O)[C@H](O)CO`, the outcome was inactive.

As to `CC(C)(N)CO`, the result was inactive.

As to `Nc1ccccc1[N+](=O)[O-]`, the outcome was inactive.

As for `CC(=O)c1ccccc1`, the result was inactive.

Regarding `OC[C@H]1O[C@@](CO)(O[C@H]2O[C@H](CO)[C@@H](O)[C@H](O)[C@H]2O)[C@@H](O)[C@@H]1O`, the result was inactive.

Consider `O=C(O)CCCC[C@@H]1SC[C@@H]2NC(=O)N[C@@H]21`, for which the result was inactive.

With `CC1CCC2CC1C2(C)C` (stereo not given), the result was inactive.

For `O=C(O)CCCCCCCCCCC(=O)O`, the result was inactive.

In the case of `CC(=O)CC(=O)Nc1ccccc1`, the outcome was inactive.

With `C#CCN(C)Cc1ccccc1`, the result was inactive.

`C[C@H]1C[C@@H]2[C@H]([C@@H](O)C[C@@]3(C)[C@H]2CC[C@]3(O)C(=O)CO)[C@@]2(C)C=CC(=O)C=C12`: the result was inactive.

For the molecule `CCCCC(CC)COC(=O)CCCCC(=O)OCC(CC)CCCC` (stereo not given), the outcome was inactive.

For the molecule `COc1ccc(NC(C)=O)cc1N`, the outcome was inactive.

Take `NNc1nncc2ccccc12`: the result was inactive.

With `Cc1occc(=O)c1O`, the result was inactive.

For `Oc1cccc2ccccc12`, the result was inactive.

As for `CC(c1cc2ccccc2s1)N(O)C(N)=O` (stereo not given), the outcome was inactive.

Consider `Cc1cccc(O)c1`, for which the outcome was inactive.

With `CC(O)COCC(C)O` (stereo not given), the result was inactive.

As to `c1ccc(OCCOc2ccccc2)cc1`, the outcome was inactive.

As to `CCCCCCCCCCCCOCCO`, the result was inactive.

On to `CCc1ccc(CCOc2ccc(CC3SC(=O)NC3=O)cc2)nc1` (stereo not given), for which the result was inactive.

`Cc1ccc(S(N)(=O)=O)cc1`: the outcome was inactive.

As for `CC(=O)CC(=O)Nc1ccccc1C`, the outcome was inactive.

`O=C1CCC(N2C(=O)c3ccccc3C2=O)C(=O)N1` (stereo not given): the outcome was inactive.

Consider `O=C(O)c1ccc2c(c1)C(=O)OC2=O`, for which the result was inactive.

Take `C#C[C@]1(O)CC[C@H]2[C@@H]3CCC4=CC(=O)CC[C@@H]4[C@H]3CC[C@@]21C`: the result was inactive.

As for `CCCCCCCCCCCCS`, the result was inactive.

With `CCCCCCCCC/C=C/CC1CC(=O)OC1=O` (stereo not given), the outcome was inactive.
